# Source: PubChem BioAssay (EPA / NIEHS)
# Records with an inconclusive call do not appear. Activity calls are given as the source filed them. Rule for the calls: active = hit-call score of the fitted dose curve at least 0.9, where 1 is the maximum; inconclusive = response in the unintended direction; inactive = score below 0.9.
# Tests used:
# [1] = biological target: human Phosphodiesterase 5 (PDE5), PDE5A (gene 8654) (UniProt O76074); assay: NVS_ENZ_hPDE5: NovaScreen (NVS) Enzymatic Assay for human Phosphodiesterase 5 (PDE5) (AID 2283194)
# In short: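 Screening began in duplicate at 25 uM, with actives taken into concentration-response. Enzyme activity of recombinant PDE5 toward its substrate was measured at 1 h by fluorescence mobility-shift detection, relative to DMSO controls.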
# [2] = biological target: sheep Cyclooxygenase-1 (Cox1), PTGS1 (gene 443551) (UniProt P05979); assay: NVS_ENZ_oCOX1: NovaScreen (NVS) Enzymatic Assay for sheep Cyclooxygenase-1 (Cox1) (AID 2283239);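 note: actives reduce cyclooxygenase activity so potencies are for inhibitors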
# In short: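 COX1 from ovine seminal vesicles, activity read colorimetrically about 0.66 h after dosing. Primary screen in duplicate at 25 uM; actives retested in concentration series; loss of signal fitted versus DMSO.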
# [3] = biological target: rat Thyrotropin Releasing Hormone Receptor (TRH), Trhr (gene 25570) (UniProt Q01717); assay: NVS_GPCR_rTRH: NovaScreen (NVS) G Protein-Coupled Receptor Assay for rat Thyrotropin Releasing Hormone Receptor (TRH) (AID 2283329);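 note: hit means lower bound tracer signal versus DMSO baseline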
# In short: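 Rat forebrain membrane prep, radioligand displacement, filter scintillation readout at 4 h. Single conc 25 uM, duplicate; actives retested as concentration series. DMSO = negative control/baseline.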
# [4] = biological target: human Matrix Metalloproteinase-9 (MMP9), MMP9 (gene 4318) (UniProt P14780); assay: NVS_ENZ_hMMP9: NovaScreen (NVS) Enzymatic Assay for human Matrix Metalloproteinase-9 (MMP9) (AID 2283190);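 note: cell-free recombinant MMP9 protease activity read by fluorescent substrate signal; active means inhibition seen as loss of fluorescence signal versus DMSO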
# In short: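 Inhibition was scored as loss of fluorescence signal against DMSO controls. The recombinant protease was exposed to chemicals for 1 hour before reading; initial testing used 25 uM in duplicate.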
# [5] = biological target: human Phosphoinositide 3-kinase alpha (PI3Ka), PIK3CA (gene 5290) (UniProt P42336); assay: NVS_ENZ_hPI3Ka: NovaScreen (NVS) Enzymatic Assay for human Phosphoinositide 3-kinase alpha (PI3Ka) (AID 2283196)
# In short: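 Chemicals were first screened at 25 uM in duplicate, then hits were run as concentration series up to 50 uM. Enzyme activity was measured by fluorescence after mobility-shift separation, with loss of signal relative to DMSO taken as activity.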
# [6] = biological target: guinea pig Opioid, Kappa 1 Receptor (OpiateK), OPRK1 (gene 100135587) (UniProt P41144); assay: NVS_GPCR_gOpiateK: NovaScreen (NVS) G Protein-Coupled Receptor Assay for guinea pig Opioid, Kappa 1 Receptor (OpiateK) (AID 2283252);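 note: active means reduced radioligand binding relative to DMSO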
# In short: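 Radioligand binding to kappa opioid receptor in guinea pig cerebellar membranes, read by filtration and scintillation at 2 h. Compounds first tested in duplicate at 25 uM, then actives in concentration series; signal loss fitted against DMSO.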
# [7] = biological target: human Neurokinin, NK2 Receptor, TACR2 (gene 6865) (UniProt P21452); assay: NVS_GPCR_hNK2: NovaScreen (NVS) G Protein-Coupled Receptor Assay for human Neurokinin, NK2 Receptor (AID 2283278);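 note: actives reduce bound radioligand signal relative to DMSO baseline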
# In short: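 Filter-based scintillation counting measured radioligand bound to receptor extracted from CHO cells, 4 hours after compound addition. Chemicals screened first at 25 uM in duplicate, with actives retested in concentration series relative to DMSO.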
# [8] = biological target: human Opioid Receptor Mu (Opiate Mu), OPRM1 (gene 4988) (UniProt P35372); assay: NVS_GPCR_hOpiate_mu: NovaScreen (NVS) G Protein-Coupled Receptor Assay for human Opioid Receptor Mu (Opiate Mu) (AID 2283290);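 note: hits lower bound tracer signal versus DMSO meaning displacement of the ligand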
# In short: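 CHO-derived receptor protein, cell-free; radioligand displacement, filtration + scintillation counting, read at 2.5 h. DMSO = negative control/baseline. Primary: 25 uM single conc, duplicate; secondary: concentration series.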
# [9] = biological target: human Phosphodiesterase 10 (PDE10), PDE10A (gene 10846) (UniProt Q9Y233); assay: NVS_ENZ_hPDE10: NovaScreen (NVS) Enzymatic Assay for human Phosphodiesterase 10 (PDE10) (AID 2283195)
# In short: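 Fluorescence readout after mobility-shift separation of substrate and product, 1 h reaction with recombinant human enzyme. Single-concentration duplicates at 25 uM, then concentration-response up to 50 uM for chemicals reaching threshold; DMSO baseline.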
# [10] = biological target: human Adenosine A2a Receptor (AdoRA2a), ADORA2A (gene 135) (UniProt P29274); assay: NVS_GPCR_hAdoRA2a: NovaScreen (NVS) G Protein-Coupled Receptor Assay for human Adenosine A2a Receptor (AdoRA2a) (AID 2283256)
# In short: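 HEK293-derived receptor preparation, radioligand displacement, 1.5 h, filtration + scintillation read. Loss of bound signal scored vs DMSO. Single-point 25 uM in duplicate first, then concentration-response for actives.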
# [11] = biological target: Sodium channel protein type 1 subunit alpha (Rattus norvegicus) (UniProt P04774); assay: NVS_IC_rNaCh_site2: NovaScreen (NVS) Ion Channel Assay for rat Sodium Channel, Site 2 (NaCh) (AID 2283322);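 note: hit means loss of radioligand binding signal relative to DMSO so AC50 marks displacement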
# In short: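 Initial duplicate single-point testing at 25 uM, followed by concentration-response runs for actives. Binding of radioligand to rat forebrain membranes quantified after 1 h via filter-based radiodetection.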
# [12] = biological target: human Vascular Endothelial Growth Factor Receptor 1 (VEGFR1), FLT1 (gene 2321) (UniProt P17948); assay: NVS_ENZ_hVEGFR1: NovaScreen (NVS) Enzymatic Assay for human Vascular Endothelial Growth Factor Receptor 1 (VEGFR1) (AID 2283226)
# In short: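 Kinase activity of recombinant human VEGFR1 was read by fluorescence after electrophoretic separation of product from substrate, 1 h post-dosing; initial duplicate single-point testing at 25 uM, followed by concentration-series follow-up, with DMSO as baseline.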
# [13] = biological target: human Vascular Endothelial Growth Factor Receptor 3 (VEGFR3), FLT4 (gene 2324) (UniProt P35916); assay: NVS_ENZ_hVEGFR3: NovaScreen (NVS) Enzymatic Assay for human Vascular Endothelial Growth Factor Receptor 3 (VEGFR3) (AID 2283229)
# In short: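 Chemicals first run in duplicate at 25 uM, with actives re-tested in concentration series to a top of 50 uM. Recombinant VEGFR3 activity measured after 1 h via fluorescence with mobility-shift product separation; inhibition fitted relative to DMSO.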
# [14] = biological target: human Vascular Endothelial Growth Factor Receptor 2 (VEGFR2), KDR (gene 3791) (UniProt P35968); assay: NVS_ENZ_hVEGFR2: NovaScreen (NVS) Enzymatic Assay for human Vascular Endothelial Growth Factor Receptor 2 (VEGFR2) (AID 2283230)
# In short: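 Cell-free recombinant VEGFR2 kinase, fluorescent substrate with electrophoretic mobility-shift separation; read 1 h after dosing. Screened at 25 uM in duplicate, hits to concentration-response up to 50 uM; loss-of-signal versus DMSO.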
# [15] = biological target: guinea pig Leukotriene D4 Receptor (LTD4), CYSLTR1 (gene 100135514) (UniProt Q2NNR5); assay: NVS_GPCR_gLTD4: NovaScreen (NVS) G Protein-Coupled Receptor Assay for guinea pig Leukotriene D4 Receptor (LTD4) (AID 2283248)
# In short: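 Guinea pig lung membrane preparation; bound radioligand measured by filter scintillation after 1 h, loss of signal versus DMSO marking displacement. Compounds tested at 25 uM in duplicate, hits retested to max 50 uM.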
# [16] = biological target: human Thromboxane A2 Receptor (TXA2), TBXA2R (gene 6915) (UniProt P21731); assay: NVS_GPCR_hTXA2: NovaScreen (NVS) G Protein-Coupled Receptor Assay for human Thromboxane A2 Receptor (TXA2) (AID 2283282);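 note: actives reduce bound radioligand signal relative to DMSO baseline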
# In short: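 Cell-free radioligand binding with human platelet-derived receptor; 1 h after dosing, filter-based scintillation counting, loss of signal vs DMSO. Primary screen in duplicate at 25 uM.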
# [17] = biological target: Muscarinic acetylcholine receptor M2 (Homo sapiens) (UniProt P08172); assay: NVS_GPCR_hM2: NovaScreen (NVS) G Protein-Coupled Receptor Assay for human Muscarinic, M2 Receptor (AID 2283273)
# In short: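 CHO-expressed human M2 receptor preparation, competitive displacement of a radioligand read by filter-based scintillation counting after 1 h. Single 25 uM duplicate screen, then concentration-response follow-up of actives; DMSO baseline.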
# [18] = biological target: human Sirtuin 3 (SIRT3), SIRT3 (gene 23410) (UniProt Q9NTG7); assay: NVS_ENZ_hSIRT3: NovaScreen (NVS) Enzymatic Assay for human Sirtuin 3 (SIRT3) (AID 2283222)
# In short: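 Cell-free enzyme assay with recombinant protein and fluorescent substrate, product separated by electrophoretic mobility shift; read 1 hour after dosing. Screened in duplicate at 25 uM, then singleton concentration-response up to 50 uM; loss of signal versus DMSO.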
# [19] = biological target: rat Neonicotinoid receptor (NNR), Chrna7 (gene 25302) (UniProt Q05941); assay: NVS_LGIC_rNNR_BungSens: NovaScreen (NVS) Ligand-Gated Ion Channel Assay for rat Neonicotinoid receptor (NNR) (AID 2283315)
# In short: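 Rat cortical membrane preparation incubated 2.5 h with tritiated or iodinated radioligand and test chemical. Bound radioactivity was filtered and counted by scintillation, and displacement was analysed against DMSO.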
# human Vascular Endothelial Growth Factor Receptor 1 (VEGFR1), FLT1 (gene 2321), sequence (P17948 whole entry, looked up): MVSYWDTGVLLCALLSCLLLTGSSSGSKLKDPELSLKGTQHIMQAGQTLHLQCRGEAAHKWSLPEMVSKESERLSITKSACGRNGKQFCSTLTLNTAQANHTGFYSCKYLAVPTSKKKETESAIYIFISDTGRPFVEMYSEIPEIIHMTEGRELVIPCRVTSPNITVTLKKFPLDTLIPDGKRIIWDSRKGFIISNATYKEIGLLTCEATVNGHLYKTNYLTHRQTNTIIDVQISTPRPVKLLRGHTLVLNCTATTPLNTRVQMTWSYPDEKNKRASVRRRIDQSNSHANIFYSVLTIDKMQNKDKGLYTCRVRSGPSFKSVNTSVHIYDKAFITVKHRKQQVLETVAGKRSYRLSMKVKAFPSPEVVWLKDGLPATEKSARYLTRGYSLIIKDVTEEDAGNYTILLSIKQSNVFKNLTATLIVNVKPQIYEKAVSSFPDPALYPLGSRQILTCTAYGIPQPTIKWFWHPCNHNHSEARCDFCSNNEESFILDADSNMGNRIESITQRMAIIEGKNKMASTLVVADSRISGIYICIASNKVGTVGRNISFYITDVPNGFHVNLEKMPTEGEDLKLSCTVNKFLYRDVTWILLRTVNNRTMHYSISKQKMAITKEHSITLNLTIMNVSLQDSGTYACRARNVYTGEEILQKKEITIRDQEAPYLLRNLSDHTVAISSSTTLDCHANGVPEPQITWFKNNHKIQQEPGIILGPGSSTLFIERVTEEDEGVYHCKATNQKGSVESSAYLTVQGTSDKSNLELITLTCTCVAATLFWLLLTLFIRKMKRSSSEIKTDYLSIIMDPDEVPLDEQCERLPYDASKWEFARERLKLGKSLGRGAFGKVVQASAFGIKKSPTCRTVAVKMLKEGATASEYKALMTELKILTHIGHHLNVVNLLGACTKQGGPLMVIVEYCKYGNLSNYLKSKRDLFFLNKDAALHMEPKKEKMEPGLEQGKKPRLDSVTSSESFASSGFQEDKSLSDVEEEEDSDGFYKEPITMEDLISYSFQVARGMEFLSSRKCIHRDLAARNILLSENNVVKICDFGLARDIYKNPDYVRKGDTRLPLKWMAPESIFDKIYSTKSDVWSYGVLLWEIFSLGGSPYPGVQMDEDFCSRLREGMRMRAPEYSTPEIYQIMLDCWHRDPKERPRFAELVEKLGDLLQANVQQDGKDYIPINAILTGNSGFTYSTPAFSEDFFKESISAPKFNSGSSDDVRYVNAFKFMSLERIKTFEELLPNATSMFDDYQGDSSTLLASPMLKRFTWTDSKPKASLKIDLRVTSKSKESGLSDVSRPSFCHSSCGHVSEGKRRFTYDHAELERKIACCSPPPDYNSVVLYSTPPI
# human Neurokinin, NK2 Receptor, TACR2 (gene 6865), sequence (P21452 whole entry, looked up): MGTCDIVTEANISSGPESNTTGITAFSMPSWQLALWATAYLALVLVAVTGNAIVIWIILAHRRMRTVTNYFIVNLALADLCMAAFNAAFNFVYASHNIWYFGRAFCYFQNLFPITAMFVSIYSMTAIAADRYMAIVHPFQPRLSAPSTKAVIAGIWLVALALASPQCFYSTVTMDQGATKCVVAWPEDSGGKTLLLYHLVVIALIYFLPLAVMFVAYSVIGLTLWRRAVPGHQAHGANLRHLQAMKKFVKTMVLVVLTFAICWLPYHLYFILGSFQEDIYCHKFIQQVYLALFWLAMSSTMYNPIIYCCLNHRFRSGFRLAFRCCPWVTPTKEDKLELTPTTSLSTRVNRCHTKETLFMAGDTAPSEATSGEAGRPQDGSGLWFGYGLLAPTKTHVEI
# human Thromboxane A2 Receptor (TXA2), TBXA2R (gene 6915), sequence (P21731 whole entry, looked up): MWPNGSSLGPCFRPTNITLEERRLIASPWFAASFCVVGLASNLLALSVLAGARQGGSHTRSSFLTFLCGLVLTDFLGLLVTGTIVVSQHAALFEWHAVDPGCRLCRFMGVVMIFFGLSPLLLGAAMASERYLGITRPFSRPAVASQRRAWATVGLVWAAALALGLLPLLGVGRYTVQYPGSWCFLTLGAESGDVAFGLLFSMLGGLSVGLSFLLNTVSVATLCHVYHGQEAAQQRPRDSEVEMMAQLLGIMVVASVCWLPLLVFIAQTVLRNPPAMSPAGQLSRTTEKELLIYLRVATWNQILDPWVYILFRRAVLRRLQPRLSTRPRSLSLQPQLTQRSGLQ
# human Phosphoinositide 3-kinase alpha (PI3Ka), PIK3CA (gene 5290), sequence (P42336 whole entry, looked up): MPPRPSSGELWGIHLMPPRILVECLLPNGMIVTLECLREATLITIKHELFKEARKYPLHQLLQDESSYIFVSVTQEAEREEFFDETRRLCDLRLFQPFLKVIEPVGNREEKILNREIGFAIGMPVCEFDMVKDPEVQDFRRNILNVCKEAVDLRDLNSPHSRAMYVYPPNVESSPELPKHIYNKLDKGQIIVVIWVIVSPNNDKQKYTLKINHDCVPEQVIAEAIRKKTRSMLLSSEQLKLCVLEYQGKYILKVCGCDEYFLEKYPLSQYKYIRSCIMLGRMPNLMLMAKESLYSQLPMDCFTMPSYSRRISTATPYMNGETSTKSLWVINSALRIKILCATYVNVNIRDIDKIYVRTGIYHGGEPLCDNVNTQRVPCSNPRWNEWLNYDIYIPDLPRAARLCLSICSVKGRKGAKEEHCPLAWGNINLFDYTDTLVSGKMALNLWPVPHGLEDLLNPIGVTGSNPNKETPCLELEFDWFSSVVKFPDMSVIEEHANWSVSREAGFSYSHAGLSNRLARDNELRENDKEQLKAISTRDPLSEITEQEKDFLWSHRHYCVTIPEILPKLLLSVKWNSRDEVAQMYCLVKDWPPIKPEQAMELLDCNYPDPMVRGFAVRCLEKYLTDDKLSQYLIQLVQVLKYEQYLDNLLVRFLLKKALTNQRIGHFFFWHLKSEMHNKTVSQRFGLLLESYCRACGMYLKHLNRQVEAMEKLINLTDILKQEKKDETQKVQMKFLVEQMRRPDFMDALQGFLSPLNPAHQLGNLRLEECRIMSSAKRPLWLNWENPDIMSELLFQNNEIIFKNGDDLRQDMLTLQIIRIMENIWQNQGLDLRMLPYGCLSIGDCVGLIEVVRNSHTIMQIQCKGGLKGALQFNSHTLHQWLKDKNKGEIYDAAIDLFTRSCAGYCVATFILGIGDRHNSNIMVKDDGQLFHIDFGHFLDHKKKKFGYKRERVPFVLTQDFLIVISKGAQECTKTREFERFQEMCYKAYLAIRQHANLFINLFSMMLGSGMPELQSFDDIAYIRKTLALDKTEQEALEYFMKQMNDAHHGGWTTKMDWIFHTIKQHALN
# human Opioid Receptor Mu (Opiate Mu), OPRM1 (gene 4988), sequence (P35372 whole entry, looked up): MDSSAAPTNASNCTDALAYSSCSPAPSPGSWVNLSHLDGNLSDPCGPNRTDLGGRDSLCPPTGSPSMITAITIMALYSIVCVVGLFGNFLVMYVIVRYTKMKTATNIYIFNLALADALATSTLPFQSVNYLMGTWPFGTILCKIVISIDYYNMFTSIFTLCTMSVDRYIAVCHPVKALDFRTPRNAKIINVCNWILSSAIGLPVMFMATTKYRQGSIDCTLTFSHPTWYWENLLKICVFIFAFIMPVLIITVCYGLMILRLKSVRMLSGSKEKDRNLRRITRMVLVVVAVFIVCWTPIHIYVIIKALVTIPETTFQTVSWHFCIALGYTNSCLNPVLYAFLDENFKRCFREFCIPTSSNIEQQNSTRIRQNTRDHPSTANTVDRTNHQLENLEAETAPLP
# Muscarinic acetylcholine receptor M2 (Homo sapiens), sequence (P08172 whole entry, looked up): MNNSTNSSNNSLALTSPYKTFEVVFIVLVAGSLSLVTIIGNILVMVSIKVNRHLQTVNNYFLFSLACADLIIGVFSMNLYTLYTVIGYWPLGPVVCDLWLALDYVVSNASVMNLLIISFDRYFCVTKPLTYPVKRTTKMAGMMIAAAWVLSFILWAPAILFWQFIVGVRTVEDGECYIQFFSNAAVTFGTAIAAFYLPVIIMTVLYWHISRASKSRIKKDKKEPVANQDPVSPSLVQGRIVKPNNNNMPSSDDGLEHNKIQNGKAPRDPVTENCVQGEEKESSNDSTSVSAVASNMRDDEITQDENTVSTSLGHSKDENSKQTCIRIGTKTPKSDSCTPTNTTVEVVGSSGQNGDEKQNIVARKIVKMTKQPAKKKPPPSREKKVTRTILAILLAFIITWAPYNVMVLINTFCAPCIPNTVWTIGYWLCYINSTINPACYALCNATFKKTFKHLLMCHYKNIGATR
# human Phosphodiesterase 10 (PDE10), PDE10A (gene 10846), sequence (Q9Y233 whole entry, looked up): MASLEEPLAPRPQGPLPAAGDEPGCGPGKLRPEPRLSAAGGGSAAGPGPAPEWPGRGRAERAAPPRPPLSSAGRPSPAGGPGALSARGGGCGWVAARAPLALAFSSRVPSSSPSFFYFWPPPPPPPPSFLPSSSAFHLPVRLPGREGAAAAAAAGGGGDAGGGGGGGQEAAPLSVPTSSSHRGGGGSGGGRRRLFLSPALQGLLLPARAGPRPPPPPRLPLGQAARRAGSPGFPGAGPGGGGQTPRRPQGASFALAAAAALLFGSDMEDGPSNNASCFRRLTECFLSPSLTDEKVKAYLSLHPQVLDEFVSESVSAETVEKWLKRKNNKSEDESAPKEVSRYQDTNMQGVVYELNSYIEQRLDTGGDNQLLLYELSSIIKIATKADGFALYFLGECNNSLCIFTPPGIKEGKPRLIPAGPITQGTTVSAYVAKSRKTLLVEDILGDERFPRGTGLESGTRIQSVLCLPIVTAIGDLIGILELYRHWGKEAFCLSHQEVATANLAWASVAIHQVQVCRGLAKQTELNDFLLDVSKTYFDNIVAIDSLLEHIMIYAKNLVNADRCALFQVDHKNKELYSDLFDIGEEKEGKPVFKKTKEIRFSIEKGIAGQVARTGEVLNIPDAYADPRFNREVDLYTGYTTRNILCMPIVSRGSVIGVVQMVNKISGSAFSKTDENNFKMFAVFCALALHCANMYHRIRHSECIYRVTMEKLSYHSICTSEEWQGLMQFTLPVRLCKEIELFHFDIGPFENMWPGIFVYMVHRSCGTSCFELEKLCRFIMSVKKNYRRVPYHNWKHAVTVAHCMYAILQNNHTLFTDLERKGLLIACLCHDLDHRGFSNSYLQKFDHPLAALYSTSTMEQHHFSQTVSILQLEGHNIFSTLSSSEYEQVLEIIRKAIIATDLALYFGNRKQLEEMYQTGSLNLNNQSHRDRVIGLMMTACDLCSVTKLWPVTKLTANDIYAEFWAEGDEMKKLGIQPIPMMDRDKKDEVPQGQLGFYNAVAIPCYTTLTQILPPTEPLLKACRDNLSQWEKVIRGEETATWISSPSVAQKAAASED
smiles,measurement,setting,value
O=[N+]([O-])c1ccc(O)cc1C(F)(F)F,outcome,[1],inactive
same,outcome,[2],inactive
same,outcome,[3],inactive
C=C(C#N)C(=O)OCC,AC50,[4],8.63 µM (active)
CC(C)(N=C=O)c1cccc(C(C)(C)N=C=O)c1,AC50,[4],0.933 µM (active)
same,AC50,[5],9.87 µM (active)
same,AC50,[6],36.7 µM (active)
same,outcome,[7],inactive
same,AC50,[8],32.8 µM (active)
CC=Cc1ccc(OCC)c(O)c1,outcome,[9],inactive
CSCCC=O,AC50,[4],0.684 µM (active)
same,outcome,[3],inactive
C=C(C)[C@H]1CC=C(C)C(=O)C1,outcome,[9],inactive
NC(=S)NNC(N)=S,AC50,[4],3.45 µM (active)
same,outcome,[5],inactive
same,outcome,[7],inactive
same,outcome,[8],inactive
CC1(C)C2=CCCC(C)(C)[C@]23CC[C@H]1C3,AC50,[2],16.4 µM (active)
CCCCCCCCCCCCCCCC(=O)OC/C=C(C)/C=C/C=C(C)/C=C/C1=C(C)CCCC1(C)C,AC50,[2],42.8 µM (active)
same,outcome,[10],inactive
same,outcome,[8],inactive
same,outcome,[11],inactive
COCCOC(=O)c1ccccc1C(=O)OCCOC,outcome,[5],inactive
same,outcome,[12],inactive
[O-]n1ccccc1=S.[O-]n1ccccc1=S.[Zn+2],outcome,[12],inactive
same,outcome,[13],inactive
same,outcome,[14],inactive
same,AC50,[2],5.57 µM (active)
same,AC50,[7],9.86 µM (active)
same,AC50,[8],0.104 µM (active)
COC(=O)c1ccc([N+](=O)[O-])cc1,outcome,[15],inactive
same,outcome,[16],inactive
CCC1CCCCC1,outcome,[9],inactive
same,outcome,[11],inactive
CCCCCCOCCOCCO,outcome,[5],inactive
CC(=O)C1(C)CC2=C(CCCC2(C)C)CC1C (configuration not stated),outcome,[2],inactive
COc1cc(Cl)c(OC)cc1N,outcome,[5],inactive
same,AC50,[2],25 µM (active)
c1ccc2cc(Nc3ccc(Nc4ccc5ccccc5c4)cc3)ccc2c1,AC50,[5],17.6 µM (active)
COC(C)(C)CC(C)=O,outcome,[5],inactive
CC(=O)CC(=O)Nc1ccccc1,outcome,[5],inactive
Cc1ccc(C)o1,outcome,[5],inactive
CN(C)C(=O)Nc1ccc(Oc2ccc(Cl)cc2)cc1,AC50,[2],25 µM (active)
same,outcome,[7],inactive
same,outcome,[16],inactive
CC(=O)Nc1ccc(C(=O)CCl)cc1,AC50,[12],40.1 µM (active)
same,outcome,[2],inactive
same,AC50,[16],10.7 µM (active)
CN(c1nccc(=O)[nH]1)C1CCN(c2nc3ccccc3n2Cc2ccc(F)cc2)CC1,outcome,[6],inactive
same,outcome,[17],inactive
same,AC50,[16],0.761 µM (active)
same,outcome,[11],inactive
c1ccc(CCc2ccccc2)cc1,outcome,[2],inactive
CC(=O)c1c(C)c([N+](=O)[O-])c(C(C)(C)C)c([N+](=O)[O-])c1C,outcome,[5],inactive
Nc1ccc(Cl)c([N+](=O)[O-])c1,outcome,[10],inactive
COCCc1ccc(OCC(O)CNC(C)C)cc1 (configuration not stated),outcome,[10],inactive
same,AC50,[11],5.04 µM (active)
CS(=O)(=O)c1ccc(C2=C(c3ccccc3)C(=O)OC2)cc1,outcome,[9],inactive
same,outcome,[11],inactive
CS(=O)(=O)OCCCCOS(C)(=O)=O,outcome,[18],inactive
same,outcome,[2],inactive
same,outcome,[11],inactive
CCOC(=O)[C@@H](C)Oc1ccc(Oc2nc3ccc(Cl)cc3o2)cc1,outcome,[13],inactive
same,outcome,[2],inactive
same,outcome,[3],inactive
CC(C)(C)CC(C)(C)c1ccc(OCCOCC[N+](C)(C)Cc2ccccc2)cc1,AC50,[5],9.05 µM (active)
same,AC50,[7],4.14 µM (active)
same,outcome,[11],inactive
ClC(c1ccccc1)(c1ccccc1)c1ccccc1,outcome,[10],inactive
same,outcome,[8],inactive
O=C1c2ccccc2C(=O)c2c(O)ccc(O)c21,outcome,[15],inactive
COc1ccc(CCN2CCC(Nc3nc4ccccc4n3Cc3ccc(F)cc3)CC2)cc1,outcome,[6],inactive
same,AC50,[17],3.04 µM (active)
same,AC50,[16],0.227 µM (active)
same,AC50,[11],0.115 µM (active)
CCOc1ccc(NC(=O)CC(C)=O)cc1,outcome,[5],inactive
CN(C)C(=S)SC(=S)N(C)C,outcome,[12],inactive
same,AC50,[6],30.8 µM (active)
same,AC50,[7],1.59 µM (active)
CCCCN(CCCC)C(=O)N(CCCC)CCCC,outcome,[17],inactive
Cc1cc(CCC(=O)OCCOCCOCCOC(=O)CCc2cc(C)c(O)c(C(C)(C)C)c2)cc(C(C)(C)C)c1O,AC50,[16],0.23 µM (active)
C=CC(C)C#N (configuration not stated),outcome,[19],inactive
